Test results: PubChem BioAssay AID1508600 (Functional Genomics Laboratory (NCATS/FGL), 2020)
About 3,700 (7%) of roughly 53,000 sequences were called active. The entries come from a sample that favours actives as a whole. Unmarked numbers belong to inactive results.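 How the source made its calls: active means gene knockdowns whose robust z-score for IL-1 alpha signal is at least 2 or at most -2, so actives lie on both sides; inactive means the rest.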

Test: Components of the Cytosolic LPS Sensing Pathway: Gene Identification via Genome-wide siRNA Screen;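 further: robust z of the log signal after scaling to non-targeting control siRNA wells of the plate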
Details: RAW264.7 macrophages, IL-1a HTRF, actives lie on both sides, screened at 100 nM (by protocol), cells primed 5 h with Pam3CSK4 first
Summary of the method: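 RAW264.7 mouse macrophages reverse-transfected with single siRNAs (100 nM final) for 48h, primed with Pam3CSK4 for 5 hours, then transfected with LipidA for 24 hour. Supernatant IL-1a read by HTRF; values normalized to negative-control median, log-transformed robust z-scores.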

| Sequence | z-score |
| --- | --- |
| GGAUUUGGCAACAGACUUUTT against Ryr2 | -0.391 |
| CCAUCUAACCCUAUAUUAGTT against G6pdx | -1.21 |
| GGCAUUUUCGUAUAGUUACTT against B3gnt9 | 0.81 |
| GGUUUUCCUAAAGUCAACATT against Bfar | -2.24 (active) |
| GGGUUAUGGCUGGAAUCUGTT against Slc12a9 | -1.52 |
| GGAAAGGAAUGUUCAAAUUTT against Psmb8 | 2.02 (active) |
| GGCAGCUGAAAGAAGAUCUTT against Dffa | 3.21 (active) |
| GGAAAACUUUAGCUACAAATT against Ppp4r4 | -0.231 |
| GGCAACACGAUGCAGCAGUTT against Fam50a | -0.36 |
| GGAAAGUUUUGGCGACUACTT against Fbxw19 | 0.25 |
| GGAUAGCUGCCAACACUACTT against Baiap2l2 | -0.689 |
| GGUUAAUCUUAACAACAUCTT against Tmod1 | 0.266 |
| GGUUGUAACUUGUAAGGCATT against Rnf144b | 0.123 |
| GACCCGCUGCUGCUCAAAUTT against Cdc42ep5 | -0.178 |
| GGAGUAGCUGUACUCAACATT against Olfr790 | -0.246 |
| GGUGACUUGUAAAGAUUUUTT against Dstn | 0.234 |
| GGAGAAUCAGGGUAGCACATT against Txnl4a | -0.52 |
| GGUUUGGAUGUGAAACAAGTT against Myot | -0.861 |
| GGAAUAGUGGCUUCUUUUATT against Rsph3a | -0.00182 |
| CCCUCAGGACACGUUUUAGTT against Wdsub1 | -2.14 (active) |
| GGUUGUCAUUCUUAUCCUUTT against Mageb1 | 0.57 |
| GCGAAUAUCCAACCUAUCUTT against Itgb7 | -0.687 |
| CCCUCCGUGUUUUUAAGAUTT against Tbl2 | 0.176 |

| Sequence | z-score |
| --- | --- |
| CCACUAUCCCACCAAUCACTT against Lypd8 | -1.03 |
| CCAGUAAAAAUUGAAGGCUTT against Capza2 | 0.565 |
| CGAAGGUACUAUGUAUUUUTT against Tbce | -0.12 |
| CCUCAAAUGGCCACACACUTT against Kcnj11 | -1.27 |
| CGAUCCAUGUUGUAAGCGCTT against Adam39 | 0.347 |
| GGAUAAAGAAGGACUCAAATT against Tpbpb | -2.16 (active) |
| GGAGAAAGCUGCUCAUGAATT against Caml | -0.477 |
| CCAUCUGAUUAAUGGCUUCTT against Tm7sf2 | 1.03 |
| CCGUUGGAGUCCAACCUAUTT against Ube2a | 2.2 (active) |
| CCCUUUCGGGCAAUGGACUTT against Olfr986 | -0.0157 |
| GCAGUCGAUGUCAAGGUUATT against Plekhf2 | 0.473 |
| GGAAGCACUCAGUGCUCUGTT against Igfbp6 | 2.06 (active) |
| GGCCCAGUCCGAUAUUCUATT against Phxr4 | -0.797 |
| CCGUCGUCCUAGAAAAACCTT against Nsun7 | -1.18 |
| GCUGCUUUGGGCACAAGAUTT against Nppb | 0.428 |
| GGUGUCCGUAAAUGGAGUGTT against A430033K04Rik | 0.809 |
| GGAAGCCACCUUAACAUUATT against Osgin1 | -0.814 |
| GGUCAGAAAUUCUAAGUUGTT against Gpatch2 | 1.09 |
| GGAUCCUGGUCCAAACUUUTT against Atraid | -1.52 |
| GCUGUGUGCCACUUUAUGUTT against Ebna1bp2 | 0.583 |
| GGAAUUUGAAUCACGUUUGTT against Hprt | 1.72 |
| GGCUUUUGAAGCCAUCAAGTT against Mrpl57 | -1.2 |
| GGAAAAACUACCAAGAGGATT against Pigp | 2.32 (active) |

| Sequence | z-score |
| --- | --- |
| GCCCUAAAUCCUUUUAUUATT against Trpc7 | 2.78 (active) |
| GCAUUAAAAACCCUUUUUGTT against B230354K17Rik | 1.68 |
| GGAUCUCUAUAGCAUCGUGTT against Col18a1 | 0.249 |
| UCACUUGUACCAAAAAUGATT against Adcy1 | -1.43 |
| GGCAAAAAGGGAUGUUACCTT against Map1lc3b | -0.221 |
| GGUUCAAAACUACACACACTT against Sp9 | 0.512 |
| CCGAAGCAUGAAGAAUCUATT against Tubd1 | 0.544 |
| GGCUUCUGGUACAUUAUUGTT against Lcn10 | -1.23 |
| GGAUUAUGGGAAUUAACUATT against Mpdz | 1.06 |
| GGAACUGGAAAUCUCAGAGTT against Pcdh12 | 0.447 |
| GGCUUCAUUCUUGUCCUCCTT against Reg3b | -0.105 |
| GCUUUCUCUUAUGGAUCUATT against Olfr700 | 0.966 |
| GGCAAAAAGAUAGGAGCUGTT against Txn1 | 0.57 |
| GGAUCCUCUUGAUCAAGCUTT against Vps53 | -0.891 |
| CGGGCAGUACUAUGAUUUGTT against Ppp1cc | 2.09 (active) |
| CCAAGAAAGACAGUAACUATT against 4930432K21Rik | -0.986 |
| GCAUUCAUUGAUCAAUUCUTT against Zbtb6 | 2 (active) |
| GGGCCCGAUGAAGCAAAAATT against Hnrnpr | -1.49 |
| CGGGAAGUAGUGCAACACCTT against Taldo1 | -0.902 |
| GGAGAUUGGUGUUAGUAACTT against Sp7 | -0.198 |
| GGGCCAUCUCUCAAUUAUGTT against Gga2 | 1.93 |
| GGUCAAUGGAGUAGAUUUATT against Pard3 | 2.24 (active) |
